# Screening results (PubChem BioAssay)
# HP1b chromo inh: HP1-beta chromodomain-methylated histone interaction inhibition; P83916; AID 540317; AlphaScreen HP1-beta / biotin-H3K9me3 peptide binding; Potency, µM (highest dose often 114 µM), for the others: at the top dose activity change, negative = inhibition, actives largely listed as inhibitors; 390,000 tested, 0.56% active; further: nearly all actives have a fitted effect of over 70% in size
#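 AlphaScreen: HP1-beta (50 nM) preformed 30 min with biotin-H3(1-18)K9me3 peptide (50 nM) in PBS pH 7.4, 0.01% Tween-20. Compound added for 30 min at RT, then streptavidin donor/nickel chelate acceptor beads (10 ug/mL) for 30 min.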
# BAZ2B inh: inhibitors of human BAZ2B bromodomain; AID 504333; 360,000 tested, 4.4% active; Q9UIF8; AlphaScreen BAZ2B-H3K14Ac peptide displacement; Potency, µM (titrated, usually from 114 µM), without a hit: at the top dose activity change, negative = inhibition, actives largely listed as inhibitors; further: on the % scale 0 is the no-effect control and ±100 the full control effect; nearly all actives have a fitted effect of over 60% in size
# Target sequence (Q9UIF8 whole entry, looked up): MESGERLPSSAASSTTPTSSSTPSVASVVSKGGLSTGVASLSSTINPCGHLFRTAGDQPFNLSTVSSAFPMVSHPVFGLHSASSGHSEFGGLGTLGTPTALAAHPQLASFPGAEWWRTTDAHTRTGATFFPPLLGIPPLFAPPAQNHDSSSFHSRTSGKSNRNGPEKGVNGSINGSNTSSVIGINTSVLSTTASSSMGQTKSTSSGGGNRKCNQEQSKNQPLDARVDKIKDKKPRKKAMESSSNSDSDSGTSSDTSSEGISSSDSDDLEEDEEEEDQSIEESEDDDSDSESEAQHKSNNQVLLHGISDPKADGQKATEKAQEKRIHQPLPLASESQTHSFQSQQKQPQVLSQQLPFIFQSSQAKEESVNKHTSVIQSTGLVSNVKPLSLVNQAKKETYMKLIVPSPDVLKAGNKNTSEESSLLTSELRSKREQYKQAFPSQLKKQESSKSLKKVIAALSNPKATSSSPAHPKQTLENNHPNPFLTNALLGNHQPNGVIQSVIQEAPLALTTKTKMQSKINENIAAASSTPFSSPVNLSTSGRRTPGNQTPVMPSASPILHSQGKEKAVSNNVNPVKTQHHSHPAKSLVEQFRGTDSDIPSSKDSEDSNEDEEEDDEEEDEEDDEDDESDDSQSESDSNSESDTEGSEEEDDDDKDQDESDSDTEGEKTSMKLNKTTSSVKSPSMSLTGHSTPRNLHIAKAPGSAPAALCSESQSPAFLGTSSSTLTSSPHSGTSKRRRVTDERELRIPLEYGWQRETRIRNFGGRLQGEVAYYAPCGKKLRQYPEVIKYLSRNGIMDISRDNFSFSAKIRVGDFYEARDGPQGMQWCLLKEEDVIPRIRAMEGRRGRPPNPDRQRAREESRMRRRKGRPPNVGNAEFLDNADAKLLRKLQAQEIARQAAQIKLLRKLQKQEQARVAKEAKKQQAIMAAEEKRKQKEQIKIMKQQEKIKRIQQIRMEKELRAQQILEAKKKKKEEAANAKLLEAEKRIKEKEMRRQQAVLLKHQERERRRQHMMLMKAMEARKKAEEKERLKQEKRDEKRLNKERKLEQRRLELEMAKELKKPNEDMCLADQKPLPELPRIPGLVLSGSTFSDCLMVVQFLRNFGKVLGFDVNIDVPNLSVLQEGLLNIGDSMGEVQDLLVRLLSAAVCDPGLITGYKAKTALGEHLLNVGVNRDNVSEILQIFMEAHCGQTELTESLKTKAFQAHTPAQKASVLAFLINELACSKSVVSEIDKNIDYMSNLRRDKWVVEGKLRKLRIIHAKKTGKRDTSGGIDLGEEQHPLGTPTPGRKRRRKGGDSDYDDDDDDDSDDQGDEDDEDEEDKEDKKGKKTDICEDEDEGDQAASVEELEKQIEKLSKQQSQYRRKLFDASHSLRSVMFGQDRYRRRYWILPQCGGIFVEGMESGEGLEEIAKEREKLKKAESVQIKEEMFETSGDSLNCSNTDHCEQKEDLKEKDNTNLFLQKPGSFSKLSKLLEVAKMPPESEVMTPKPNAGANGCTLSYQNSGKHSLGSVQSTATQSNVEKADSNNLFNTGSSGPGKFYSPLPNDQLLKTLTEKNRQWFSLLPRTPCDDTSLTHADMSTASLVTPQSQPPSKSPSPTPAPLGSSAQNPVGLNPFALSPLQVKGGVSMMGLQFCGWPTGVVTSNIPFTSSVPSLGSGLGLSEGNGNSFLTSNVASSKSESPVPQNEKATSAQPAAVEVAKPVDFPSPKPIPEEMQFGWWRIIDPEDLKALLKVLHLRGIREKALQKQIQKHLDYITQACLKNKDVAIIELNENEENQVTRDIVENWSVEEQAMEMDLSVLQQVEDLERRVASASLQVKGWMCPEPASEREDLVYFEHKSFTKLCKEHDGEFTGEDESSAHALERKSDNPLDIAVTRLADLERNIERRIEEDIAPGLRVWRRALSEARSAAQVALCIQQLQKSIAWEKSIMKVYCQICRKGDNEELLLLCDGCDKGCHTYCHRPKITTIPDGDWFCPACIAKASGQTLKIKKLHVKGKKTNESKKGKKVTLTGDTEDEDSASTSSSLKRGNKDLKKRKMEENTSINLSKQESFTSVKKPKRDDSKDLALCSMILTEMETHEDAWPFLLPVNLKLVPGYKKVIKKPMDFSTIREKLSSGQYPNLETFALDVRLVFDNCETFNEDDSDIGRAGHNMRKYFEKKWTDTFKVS
#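 BAZ2B (50 nM) with biotin-H3(5-23)K14Ac peptide (50 nM) in PBS pH 7.4, 0.01% Tween-20, preformed 30 min, then compound 30 min at room temperature; top concentration 110uM. AlphaScreen streptavidin donor/nickel chelate acceptor beads (10 ug/mL final), 20 min dark, signal read.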
# JMJD2A Tudor: blocks the human JMJD2A Tudor domain; AlphaScreen JMJD2A-Tudor / H3K4me3 peptide binding; Potency, µM (highest dose often 114 µM), inactives show at the top dose activity change, negative = inhibition, most hits filed as inhibitors; 390,000 tested, 4.4% active; AID 504339; further: on the % scale 0 is the no-effect control and ±100 the full control effect; nearly all actives have a fitted effect of over 50% in size
# L3MBTL1 inh: inhibitors of human L3MBTL1. Q9Y468. AlphaScreen L3MBTL1–H3K9me1 peptide binding. Potency, µM (top dose mostly 57.1 µM), inactives show at the highest dose activity, negative = inhibition, usual class: inhibitors. 230,000 tested, 0.66% active. AID 485360; further: on the % scale 0 is the no-effect control and ±100 the full control effect; nearly all actives have a fitted effect of over 60% in size
#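 AlphaScreen proximity signal between nickel-chelate acceptor and streptavidin donor beads (final 10 ug/mL) reports binding of 50 nM L3MBTL1 to 75 nM biotin-H3 K9me1 peptide; complex incubated with compounds 30 min at room temperature; cefsulodin titration as control.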
# G9a block: blocks human histone lysine methyltransferase G9a; Q96KQ7; G9a H3K9 monomethylation, AlphaScreen, 2 h; Potency, µM (top dose mostly 102 µM), for inactives: at the highest dose activity, negative = inhibition, usual class: inhibitors; 350,000 tested, 8.8% active; further: on the % scale 0 is the no-effect control and ±100 the full control effect; nearly all actives have a fitted effect of over 75% in size
#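 G9a (20 nM) preincubated 15 min RT with compounds, then 500 nM biotinylated H3K9 peptide and 20 uM SAM added; 2 h RT reaction. Monomethyl-H3K9 product detected by AlphaScreen with anti-H3K9me1 antibody, streptavidin donor and anti-rabbit IgG acceptor beads.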
# * = called active by the depositor; u = inconclusive; x = no result shown; [ ] = another dose, or the depositor's remark. Compounds with a hit are over-represented: about 11% of the library has one in this group of screens. The call rests on the fitted dose curve; in most records, active means well fitted inhibition curve with a large enough effect; inconclusive means small, poorly fitted or top-dose-only effect; inactive means no such curve, though single readings can be large or run the other way. Potency means the concentration at half of the fitted maximal effect.
SMILES,HP1b chromo inh,BAZ2B inh,JMJD2A Tudor,L3MBTL1 inh,G9a block
CC(=O)c1c(C)[nH]c(C(=O)OCc2ccc(Br)cc2)c1C,34%,-20%,-18%,x,-1%
O=C(O)c1cc2c(cc1Cl)N1CCCCCC1=NS2(=O)=O,41%,-14%,-19%,1%,-36%
CCN(CCCNC(=O)c1ccc(Sc2ccc(Cl)cc2)c(NC(C)=O)c1)c1cccc(C)c1,u,u,u,x,13µM*
CNc1ccc(/C=C(\CCC(=O)O)c2nc3ccccc3s2)cc1[N+](=O)[O-],29%,45µM*,-17%,-12%,u
CCc1nc(Nc2ccc(F)c(Cl)c2)c2c3c(sc2n1)CCCC3,76%,34%,49%,x,-3%[59 µM]
Cc1ccc(CNC(=O)c2ccccc2N(C)S(C)(=O)=O)cc1,-10%,-12%,6%,0%,40µM*
O=C1OC2(c3ccccc31)c1ccccc1-c1ccccc12,29%,x,-5%,x,x
CC(Sc1ccc2ccccc2n1)C(=O)O (centres undefined),25%,2%,-11%,6%,50µM*
CCN(CC)CCCC(C)Nc1cc(/C=C/c2ccccc2Cl)nc2cc(Cl)ccc12 (centres undefined),x,x,x,x,-16%[12.7 µM]
CCOC(=O)c1cccc(NC(=O)c2cc(-c3ccc(Cl)s3)nc3ccccc23)c1,26%,6%,-4%,x,-34%[59 µM]
CCOc1ccccc1CNC(=O)c1cc2oc3ccccc3c2n1C,-8%,-30%,u,x,-5%[59 µM]
COc1ccc(CCNC(=O)CSc2nnc(-c3ccc(C)cc3)c(-c3ccc(C)cc3)n2)cc1OC,-10%,-10%,-33%,x,u
CCOc1ccc(C2C(=O)N(C3CCCCCC3)CC(=O)N2CCc2ccc(Cl)cc2)cc1OC (centres undefined),27%,-18%,-24%,x,-29%[59 µM]
Cc1ccc(CNC(=O)CCS(=O)(=O)c2ccc3c(c2)CC(C)N3C(=O)C2CC2)cc1 (centres undefined),24%,-13%[57.1 µM],-1%,x,12%
CC(C)(C)CC(=O)Nc1nn[nH]n1,-23%,79µM*,56µM*,1%,u
CCOC(=O)[C@@H]1[C@H]2COc3ccccc3[C@@H]2N2C(=O)N(c3cccc(C)c3)C(=O)[C@]12C,27%,-24%,-10%,-2%,-14%
CCN(CC)C(=O)c1sc2[nH]c(=S)n(-c3ccccc3)c(=O)c2c1C,25%,u,u,-6%,-45%[0.501 µM]
Cc1cc(C)cc(N2CCn3c2nc2c3c(=O)n(Cc3c(F)cccc3Cl)c(=O)n2C)c1,33%,-13%,-11%,x,-2%[59 µM]
CCn1ccnc1C(O)c1ccc(N(C)C)cc1 (centres undefined),-5%,u,u,0%,32µM*
COc1ccc(C(=O)Nc2cccc(C(=O)OCc3cc(=O)n4nc(C5CC5)sc4n3)c2)cc1,19%,-20%,-23%,x,2%[59 µM]
COc1cc(OC)c(S(=O)(=O)NCc2ccco2)cc1S(=O)(=O)NCc1ccco1,14%,3%,-26%,-2%,3%[12.7 µM]
COc1ccc(C(=O)/C=C/c2cn(CC(O)CN3CCN(C)CC3)c3ccccc23)cc1OC (centres undefined),9%,-24%,-17%,-20%,-23%
CC(C)(C)CC(C)(C)c1ccc(OCCO)cc1,x,x,x,x,22%[59 µM]
O=C(O)c1cccc(S(=O)(=O)Nc2cc(Cl)ccc2Cl)c1,19%,0%,-7%,1%,-41%
COc1ccccc1NS(=O)(=O)c1cccc(C(=O)N/N=C/c2ccc(NC(C)=O)cc2)c1,15%,-18%,-12%,10%,11%[12.7 µM]
SMILES,HP1b chromo inh,BAZ2B inh,JMJD2A Tudor,L3MBTL1 inh,G9a block
CCCCOc1ccc(C(=O)N(Cc2ccc(N(C)C)cc2)Cc2ccco2)cc1,u,10µM*,20µM*,x,11µM*
O=C(Nc1ccccc1Br)N1CCC(CN2CCCC2)CC1,3%,4%,-21%,x,u
O=C1NCCCC2c3c(cc(Br)c(O)c3Br)OC12N1CCOCC1 (centres undefined),-30%,x,u,14%,u
O=C(NNc1cc(Cl)ccc1Cl)c1cccs1,19%,17%,-12%,-19%,56µM*
O=S(=O)(NCCSCc1c(Cl)cccc1Cl)c1ccc2c(c1)OCCO2,36%,-1%[57.1 µM],1%,-6%,39%
CS(=O)(=O)c1ccc(N)c(SSc2cc(S(C)(=O)=O)ccc2N)c1,u,35µM*,1.4µM*,-21%,u
O=C(NC(=S)N(Cc1ccccc1)c1ccccn1)C1CC1,13%,2%,-2%,4%,14µM*
CCN(CC)S(=O)(=O)c1cccc(C(=O)N/N=C/c2ccccn2)c1,11%,56µM*,u,-5%,u
Cc1cccc(NC(=O)CN2C(=O)/C(=C3\SC(=S)N(CC4CCCO4)C3=O)c3ccccc32)c1 (centres undefined),-3%[57 µM],-24%,-23%,x,-22%
Cc1noc(C)c1COc1ccccc1C(=O)NNC(=O)C(C)Oc1ccccc1F (centres undefined),25%,9%,-14%,2%,5%
COc1ccccc1OCC(=O)Nc1ccc(S(=O)(=O)N2CCOCC2)cc1,-12%,-3%,-24%,x,79µM*
Cc1cccc(C)c1OCCN1CCCC1,u,u,25µM*,x,25µM*
Cc1cc(Cl)ccc1NNC(=O)c1cccs1,12%,-35%,-8%[57.1 µM],4%,x
Cc1cc(=O)[nH]c(SCC(=O)c2ccc(O)c(O)c2)n1,7%,56µM*,-8%,u,7.9µM*
CC(=O)NCCc1c(Cc2ccccc2)[nH]c2ccccc12,x,x,x,x,19%[59 µM]
Cc1cccc2sc(N(CCN3CCOCC3)C(=O)CCS(=O)(=O)c3ccccc3)nc12,17%,0%,-16%,-7%,50µM*
O=C(OCC#CCSc1nnc(-c2c[nH]c3ccccc23)o1)c1ccc(F)cc1,x,x,-24%,x,x
O=C(N/N=C/c1ccc(O)c(O)c1)N/N=C/c1ccc(O)c(O)c1,35µM*,32µM*,11µM*,x,45µM*
O=C(O)c1cccnc1SC1CC(=O)N(c2cccc(C(F)(F)F)c2)C1=O (centres undefined),42%,8%,-21%,11%,35µM*
CC1=CC(C)(C)NC(=S)N1c1cccc2cc(S(=O)(=O)O)ccc12,16%,-38%,u,u,25µM*
NC(=O)[C@@H]1CC2(CC(c3cccc(NC(=O)[C@H]4CCC(=O)N4)c3)=NO2)CN1C(=O)COc1ccc(Cl)cc1 (some centres undefined),5%,79µM*,u,x,u
Cc1ccc(N2C(=O)/C(=C/c3ccco3)SC2=S)cc1,-16%,u,u,-20%,-17%
CCSCc1nc2ccccn2c1Br,40%,u,-12%,2%,13µM*
Cc1ccc(S(=O)(=O)OCC(=O)Nc2ccc(C(=O)O)c(O)c2)cc1,-10%,x,20µM*,x,x
NS(=O)(=O)c1ccc(CCNC(=S)NC2CCCCC2)cc1,7%,-6%,-16%,-1%,9%
CCC(=O)N1N=C(c2ccc(Cl)cc2)CC1c1ccco1 (centres undefined),3%,-35%,-26%,-16%,10%
